Source: PubChem BioAssay
KB-V1 MDR tox: qHTS assay for MDR1-selective chemotherapeutics: Primary screen using the drug-selected MDR subline cells KB-V1; AID 1347076, 2019; KB-V1 MDR cells viability, CellTiter-Glo, 72 h; Potency, µM (highest dose often 46.1 µM), usual class: cytotoxic; actives 3.4% (n = 400,000); also: % is scaled to controls: 0 for no effect and ±100 for the full control effect; nearly all actives have a fitted effect of over 60% in size
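Drug-selected KB-V1 cells, grown in DMEM lacking phenol red with 10% FBS, receive compound titrations; after three days at 37 degrees C, surviving cell ATP is quantified by CellTiter-Glo luminescence and responses normalized and curve-fitted.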
MCF10A rerep: A quantitative high throughput screen for small molecules that induce DNA re-replication in MCF 10a normal breast cells | MCF 10A DNA re-replication, Hoechst nuclear intensity, 48 h | Potency, µM (top dose mostly 46.1 µM), for inactives: top-dose activity, positive = re-replication, most hits filed as activators | actives 2.9% (n = 350,000) | AID 624296, 2012; also: % of control where 0% means no effect; nearly all actives have a fitted effect of over 50% in size
SW480 rereplic: A quantitative high throughput screen for small molecules that induce DNA re-replication in SW480 colon adenocarcinoma cells; SW480 DNA re-replication, Hoechst DNA content imaging, 48 h; Potency, µM (doses to about 46.1 µM), for inactives: at the top dose re-replication activation, most hits filed as activators; actives 1.8% (n = 340,000); AID 624297, 2012; also: % of control where 0% means no effect; nearly all actives have a fitted effect of over 55% in size
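Readout is total intensity of Hoechst-stained nuclei, excited at 405 nm and collected at 500-530 nm. Compound treatment lasted 48 hr at 37 C in 5% CO2 before staining.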
HT1080 IDH1KD tx: qHTS for induction of synthetic lethality in tumor cells producing 2HG: qHTS for the HT-1080-IDH1KD cell line; actives 2% (n = 360,000); Potency, µM (highest dose often 46.1 µM), for the others: top-dose activity, negative = toxicity, hits mostly cytotoxic; HT-1080 IDH1 knockdown viability, ATP luminescence, 48 h;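 also: 0% = DMSO wells and -100% = cell-free medium wells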
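CellTiter-Glo luminescence after 48 h compound exposure at 37 degrees C of IDH1-knockdown HT-1080 cells in 5% FBS RPMI. %Activity scaled between DMSO wells and cell-free media wells, with curves fitted and assigned curve classes.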
HT1080-NT tox: qHTS for induction of synthetic lethality in tumor cells producing 2HG: qHTS for the HT-1080-NT fibrosarcoma cell line; HT-1080-NT fibrosarcoma viability, CellTiter-Glo ATP luminescence, 48 h; Potency, µM (series often up to 46.1 µM), for the others: top-dose activity, negative = less viability, hits mostly cytotoxic; actives 1.6% (n = 360,000); AID 686970, 2013;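 also: NT is the 2HG producing partner of a matched IDH1 knockdown line; 0% = DMSO-treated cells and -100% = media-only wells without cells; nearly all actives have a fitted effect of over 55% in size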
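HT-1080-NT; 750 cells/well; 5% FBS RPMI; 48 h compound, 37 degrees C; CellTiter-Glo luminescence; curve fitting and curve-class assignment.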
KB-3-1 cytotox: qHTS assay for MDR1-selective chemotherapeutics: Primary screen using the parental adenocarcinoma cell KB-3-1; Potency, µM (titrated, usually from 46.1 µM), usual class: cytotoxic; KB-3-1 viability, CellTiter-Glo ATP luminescence, 72 h; actives 1.4% (n = 400,000); also: % is scaled to controls: 0 for no effect and ±100 for the full control effect; nearly all actives have a fitted effect of over 60% in size
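Screening of KB-3-1 cells (DMEM, 10% FBS, phenol-red free) ran from lowest to highest compound concentration; after 72 h at 37 °C viability was read luminescently and curves fitted.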
Numbers without * were called inactive; i = inactive; ? = inconclusive; . = no result shown. Most compounds without a hit are left out; they make up all but 7.9% or so of the library. Calls follow the shape of the dose curve; as a rule, active = well fitted curve in the direction sought with a large enough effect; inconclusive = small, poorly fitted or top-dose-only effect, or another doubt; inactive = no such curve, though single readings can be large; an effect the other way counts as inactive or inconclusive. Potency is read from the fitted curve at half-maximal effect.

SMILES	KB-V1 MDR tox	MCF10A rerep	SW480 rereplic	HT1080 IDH1KD tx	HT1080-NT tox	KB-3-1 cytotox
COc1ccccc1/C=C/c1nc(C#N)c(N2CCN(C)CC2)o1	i	.	.	.	.	i
Fc1cccc2sc(Nc3nc4cc5c(cc4s3)OCCO5)nc12	i	5.2µM*	-6%	?	?	?
CCCCNC(=S)NCc1ccc2[nH]c3c(c2c1)CCCC3	21µM*	4%	-16%	-8%	-1%	i
COc1ccc(N2C(=O)CSC23C(=O)N(CC(=O)NCc2ccccc2)c2ccccc23)cc1 (stereo unspecified)	i	.	.	.	.	i
CCc1n[nH]c(=S)n1/N=C/c1ccc(-c2ccc(Br)cc2)o1	i	18µM*	-1%	?	?	i
COc1ccccc1C(=O)NCC(=O)N/N=C/c1ccncc1	i	0%	5%	20%	15%	i
Cc1cccc(OCCNC(=O)c2cccc(Oc3ccc(C(F)(F)F)cc3[N+](=O)[O-])c2)c1	9.2µM*	-2%	3%	-8%	-4%	18µM*
Cc1ccc2nc(Nc3nc(CSc4nnc(C)s4)cc(=O)[nH]3)nc(C)c2c1	23µM*	1%	?	1%	0%	?
COc1ccc(CN([C@H](C)CO)S(=O)(=O)N(Cc2ccccc2)[C@H](CO)C(C)C)cc1	i	-11%	-15%	8%	12%	i
N#Cc1c(N2CCCC(O)C2)nc(N)c2c(N)nc3c(c12)CC(=O)N3C12CC3CC(CC(C3)C1)C2 (stereo unspecified)	15µM*	?	4.6µM*	-14%	-16%	4.1µM*
CC(C)C[C@@H]1CN(CCCC[C@H]2CNC(=O)C(=O)N2CCC2CCCCC2)C(=O)C(=O)N1CCC1CCCCC1	i	.	.	9%	-13%	?
COc1cc(C(=O)N2CCCc3ccccc32)cc(OC)c1OC	?	10µM*	?	?	?	?
CCN(CC(=O)Nc1ccccc1OC)C(=O)C1CCCC1	13µM*	0%	2%	2%	10%	i
O=C(CCCCCN1C(=O)CCC1=O)Nc1ccc(Cl)c(C(F)(F)F)c1	16µM*	3%	-1%	?	-30%	i
CCOC(=O)[C@]12CCCC=C1N(Cc1ccc3c(c1)OCO3)C(=O)[C@H](CC(=O)N1CCN(C(=O)C3CC3)CC1)C2	?	.	.	3%	9%	i
COc1ccc(S(=O)(=O)N2CCC(C(=O)NCc3cccc(OC)c3)CC2)cc1	i	15%	8%	10%	4%	i
COc1ccc(NC(=O)CN2C(=O)CC(c3ccco3)Sc3ccccc32)cc1OC (stereo unspecified)	18µM*	.	.	.	.	i
CCOC(=O)c1c(C)nc2sc3c(=O)n(-c4ccc(C(C)=O)cc4)cnc3c2c1-c1ccc(OC)cc1	i	-5%	-8%	16%	12%	i
O=C(COC(=O)C1(c2ccccc2F)CCCC1)N1CCc2ccccc21	i	-5%	2%	20%	12%	i
CS(=O)(=O)N(CC(=O)Nc1ccc(CC#N)cc1)c1ccc(C23CC4CC(CC(C4)C2)C3)cc1	?	?	0%	10µM*	?	i
CCC(=O)Nc1cc(-c2nn3c(C)nnc3s2)ccc1C	i	0%	-6%	16%	12%	i
Cc1cnnn1-c1ccc(C(=O)CCl)cc1	i	29µM*	?	1%	1%	?
